SMILES strings stand for the structures. Active and inactive are the calls of the source. How the source made its calls: active means hit-call score of the fitted dose curve at least 0.9, where 1 is the maximum; inactive means score below 0.9.

Read-out in assay [1]: TIMP metallopeptidase inhibitor 2 (TIMP2), TIMP2 (gene 7077)
Description: BSK_KF3CT_TIMP2: BioMAP Diversity Plus: KF3CT Assay for TIMP metallopeptidase inhibitor 2 (TIMP2) Biomarker Activity (AID 2283071). To be noted: primary human keratinocytes with fibroblasts; actives raise or lower the signal. In outline: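 Co-culture of human primary keratinocytes and foreskin fibroblasts, measured 24 h after chemical dosing. TIMP-2 quantified by ELISA and fitted in both directions relative to DMSO. Cytotoxicity checked in parallel cultures by SRB total-protein staining.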

Read-out in assay [2]: Transforming growth factor beta 1 (TGFb1), TGFB1 (gene 7040)
Description: BSK_KF3CT_TGFb1: BioMAP Diversity Plus: KF3CT Assay for Transforming growth factor beta 1 (TGFb1) Biomarker Activity (AID 2283072). To be noted: primary human keratinocytes with fibroblasts; actives raise or lower the signal. In outline: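 Human keratinocyte/foreskin fibroblast co-culture; TGF-b1 measured by ELISA 24 h after dosing, fitted bidirectionally versus DMSO. Cytotoxicity checked in parallel cultures by total protein (SRB staining, 560 nm).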

Read-out in assay [3]: C-C motif chemokine 2 (Homo sapiens) (UniProt P13500)
Put plainly: BSK_KF3CT_MCP1: BioMAP Diversity Plus: KF3CT Assay for Monocyte Chemoattractant Protein 1 (MCP1/CCL2) Biomarker Activity (AID 2283073). Conditions: primary human keratinocytes with fibroblasts; actives raise or lower the signal. The procedure, abridged: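 Keratinocytes and foreskin fibroblasts were co-cultured, dosed with chemical, and sampled 24 h later. MCP-1 was quantified by ELISA, and the endpoint was analyzed with bidirectional fitting using DMSO as negative control.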

Read-out in assay [4]: Matrix Metallopeptidase 9 (MMP9), MMP9 (gene 4318)
Put plainly: BSK_KF3CT_MMP9: BioMAP Diversity Plus: KF3CT Assay for Matrix Metallopeptidase 9 (MMP9) Biomarker Activity (AID 2283074).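 On AC50: MMP9 protein level quantified by ELISA in the co-culture.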 Conditions: primary human keratinocytes with fibroblasts; actives raise or lower the signal. The procedure, abridged: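 Keratinocyte plus foreskin fibroblast human primary skin co-culture was dosed with chemical and MMP-9 was quantified by ELISA 24 h later. Bidirectional curve fitting used DMSO as negative control and activity baseline.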

Read-out in assay [5]: urokinase plasminogen activator (uPA), PLAU (gene 5328)
Description: BSK_KF3CT_uPA: BioMAP Diversity Plus: KF3CT Assay for urokinase plasminogen activator (uPA) Biomarker Activity (AID 2283075). Conditions: primary human keratinocytes with fibroblasts; actives raise or lower the signal. The procedure, abridged: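 Human keratinocyte plus foreskin fibroblast primary co-culture exposed to chemical for 24 h. uPA levels were quantified by ELISA, and activity was fitted bidirectionally against a DMSO negative-control baseline.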

Read-out in assay [6]: CD40, CD40 (gene 958)
Description: BSK_LPS_CD40: BioMAP Diversity Plus: LPS Assay for CD40 Biomarker Activity (AID 2283076). To be noted: primary human HUVEC with PBMC; actives raise or lower the signal. In outline: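 CD40 signal, measured by ELISA, is fitted in both directions relative to DMSO vehicle. The system is an LPS-driven human vascular primary co-culture of endothelial cells and PBMC, sampled 24 h after compound addition.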

Read-out in assay [7]: E-selectin (Homo sapiens) (UniProt P16581)
Description: BSK_LPS_Eselectin: BioMAP Diversity Plus: LPS Assay for Eselectin Biomarker Activity (AID 2283077). Conditions: primary human HUVEC with PBMC; actives raise or lower the signal. The procedure, abridged:
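Signal of E-selectin, detected by ELISA, served as the endpoint; cells were umbilical vein endothelium with PBMC, read 24 h after treatment. DMSO defined baseline, and both increases and decreases were fitted.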

Read-out in assay [8]: Interleukin-8 (IL8), CXCL8 (gene 3576)
Description: BSK_LPS_IL8: BioMAP Diversity Plus: LPS Assay for Interleukin-8 (IL8) Biomarker Activity (AID 2283078). To be noted: primary human HUVEC with PBMC; actives raise or lower the signal. In outline:
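Endothelial cells and PBMC from human donors are co-cultured, treated with chemicals and LPS, then assayed for IL-8 by ELISA after 24 h. Parallel SRB staining (0.1% SRB after 10% TCA fixation, 560 nm) flags cytotoxicity.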

The nature of assay [9]: BSK_LPS_SRB: Viability Assessment in the BioMAP Diversity Plus: LPS Assay (AID 2283079).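 Further: total protein by sulforhodamine B absorbance as a cytotoxicity measure; measured one day after compound addition; fitted in both directions against DMSO so loss or gain of signal counts.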 Conditions: primary human HUVEC with PBMC. In outline: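 Overt cytotoxicity was gauged by sulforhodamine B total-protein staining in a primary human vascular endothelial and mononuclear cell co-culture 24 h post-dosing. Activity was fitted in both directions relative to DMSO.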

E-selectin (Homo sapiens), sequence (P16581 whole entry, looked up): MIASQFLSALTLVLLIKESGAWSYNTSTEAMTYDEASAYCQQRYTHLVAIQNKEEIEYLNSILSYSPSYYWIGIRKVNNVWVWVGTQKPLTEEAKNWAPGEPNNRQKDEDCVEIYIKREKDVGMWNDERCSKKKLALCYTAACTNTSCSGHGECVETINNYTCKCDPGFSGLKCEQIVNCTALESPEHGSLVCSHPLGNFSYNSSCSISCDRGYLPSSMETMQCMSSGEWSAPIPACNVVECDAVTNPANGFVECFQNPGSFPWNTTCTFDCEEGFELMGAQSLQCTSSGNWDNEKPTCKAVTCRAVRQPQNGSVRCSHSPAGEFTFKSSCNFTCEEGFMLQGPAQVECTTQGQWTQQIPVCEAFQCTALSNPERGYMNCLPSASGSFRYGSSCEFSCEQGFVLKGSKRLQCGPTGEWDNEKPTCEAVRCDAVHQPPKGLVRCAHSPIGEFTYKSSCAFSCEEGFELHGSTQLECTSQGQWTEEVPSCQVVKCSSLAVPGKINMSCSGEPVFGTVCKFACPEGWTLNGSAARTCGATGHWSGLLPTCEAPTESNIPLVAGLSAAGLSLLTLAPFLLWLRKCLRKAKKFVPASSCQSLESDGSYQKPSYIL

As for `CC1=NNC(=O)N(/N=C/c2cccnc2)C1`, the outcome in assay [1], in assay [2], in [3], in assay [4], in [5] and in assay [6] was inactive. Besides, the outcome in assay [7], in assay [8] and in assay [9] was inactive.
Turning to `CNC(=O)Oc1cccc2c1OC(C)(C)O2`, the result in assay [1], in [2], in assay [3], in [4], in [5] and in assay [9] was inactive. The AC50 was 13.6 µM (active) in [6], 20 µM (active) in assay [7] and 25.2 µM (active) in assay [8].
As to `CCOP(=O)(OCC)Oc1cc(C)nc(C(C)C)n1`, the concentration at half-maximal activity (AC50) in [1] was 29.8 µM (active); in assay [3], 31.5 µM (active); in [4], 30.3 µM (active); in assay [5], 29.3 µM (active); in assay [6], 14.4 µM (active). For the same molecule, the outcome in assay [2], in assay [7], in assay [8] and in assay [9] was inactive.
On to `CCNc1nc(Cl)nc(NC(C)(C)C#N)n1`, for which the result in assay [1], in assay [2], in assay [3], in [4], in [5] and in [6] was inactive. For the same molecule, the result in assay [7], in [8] and in assay [9] was inactive.
Take `COP(=O)(NC(C)=O)SC` (stereo not given): the result in assay [1], in assay [2], in [3], in assay [4], in [5] and in assay [6] was inactive. The result in assay [7], in [8] and in assay [9] was inactive.
For the molecule `CCCSP(=O)(OCC)Oc1ccc(Br)cc1Cl` (stereo not given), the outcome in assay [1], in [2], in [3], in [4], in [5] and in assay [6] was inactive. The outcome in assay [7] and in [9] was inactive. Also, in [8], the half-maximal activity concentration (AC50) was 30.2 µM (active).
On to `CN1COCN(Cc2cnc(Cl)s2)C1=N[N+](=O)[O-]`, for which the outcome in assay [1], in [2], in [3], in assay [4], in assay [5] and in assay [6] was inactive. In addition, the outcome in assay [7], in assay [8] and in [9] was inactive.
Regarding `CCc1cnc(C2=NC(C)(C(C)C)C(=O)N2)c(C(=O)O)c1` (stereo not given), the result in [1], in assay [2], in [3], in assay [4], in assay [5] and in assay [6] was inactive. The outcome in [7], in assay [8] and in assay [9] was inactive.
`CCCSP(=O)(OCC)SCCC`: the outcome in assay [1], in assay [2], in assay [3], in assay [4], in [5] and in [6] was inactive. Also, the outcome in [7], in [8] and in assay [9] was inactive.
Turning to `CCCCOC(=O)[C@@H](C)Oc1ccc(Oc2ccc(C#N)cc2F)cc1`, the result in assay [1], in [2], in assay [3], in assay [4], in [5] and in assay [6] was inactive. Moreover, the result in [7], in [8] and in assay [9] was inactive.
On to `CC(C)[C@H](C(=O)O[C@H](C#N)c1cccc(Oc2ccccc2)c1)c1ccc(Cl)cc1`, for which the result in assay [2], in assay [3], in assay [4], in [5], in [6] and in [9] was inactive. The figures for the AC50 in assay [7] and in assay [8] were 7.16 µM (active) and 5.9 µM (active), respectively.
In the case of `C[N+]1(C)CCCCC1`, the outcome in assay [1], in [2], in [3], in assay [4], in assay [5] and in assay [6] was inactive. Moreover, the outcome in assay [7], in assay [8] and in [9] was inactive.
Regarding `CCOP(=O)(SC(C)CC)N1CCSC1=O` (stereo not given), the outcome in assay [1], in [2], in [3], in assay [4], in assay [5] and in [6] was inactive. For the same molecule, the result in assay [7], in assay [8] and in assay [9] was inactive.
With `CN(C)[C@@H]1C(=O)C(C(N)=O)=C(O)[C@@]2(O)C(=O)C3=C(O)c4c(O)cccc4[C@@](C)(O)[C@H]3[C@H](O)[C@@H]12`, the outcome in assay [1], in assay [2], in assay [3], in assay [4], in [5] and in [6] was inactive. Also, the result in [7], in [8] and in [9] was inactive.
Regarding `CCCCOC(=O)c1ccccc1C(=O)O`, the outcome in assay [1], in [2], in assay [3], in assay [4], in [5] and in [6] was inactive. Besides, the result in assay [7], in assay [8] and in assay [9] was inactive.
Consider `CCOC(=O)CC(SP(=O)(OC)OC)C(=O)OCC` (stereo not given), for which the result in assay [1], in [2], in assay [3], in assay [4], in assay [5] and in [6] was inactive. The outcome in [8] and in assay [9] was inactive. Moreover, the concentration at half-maximal activity (AC50) in [7] is 2.5 µM (active).
As for `COP(=O)(OC)SCn1c(=O)oc2cc(Cl)cnc21`, the result in assay [1] and in [2] was inactive. Also, the AC50 in assay [3] is 31.3 µM (active); in [4] it was 25.8 µM (active); in [5], 20 µM (active); in assay [6], 19.8 µM (active); in assay [7] it was 19.1 µM (active); in assay [8], 20 µM (active). For the same molecule, the half-maximal activity concentration (AC50) in [9] is 20 µM (active).
For the molecule `CCCOc1nn(C(=O)NS(=O)(=O)c2ccccc2C(=O)OC)c(=O)n1C`, the outcome in assay [1], in assay [2], in assay [3], in [5], in assay [6] and in assay [7] was inactive. Also, the result in assay [9] was inactive. Moreover, the figures for the concentration at half-maximal activity (AC50) in [4] and in assay [8] were 0.103 µM (active) and 0.907 µM (active), respectively.
Take `CC1(C(=O)Nc2ccc(O)c(Cl)c2Cl)CCCCC1`: the outcome in assay [1], in assay [2], in assay [3], in [4], in assay [5] and in assay [6] was inactive. In addition, the result in [8] and in assay [9] was inactive. In [7], the AC50 is 16.4 µM (active).

By AC50 is commonly meant the midpoint of the concentration-response curve, whichever way the signal moves.
